# High-throughput results deposited in PubChem BioAssay by several laboratories.
# An excerpt weighted towards active compounds, which were near 2.4% of everything screened.
# Yeast superoxide: lowers age-related superoxide in aged yeast cells; S. cerevisiae aged cells, superoxide DHE fluorescence; hits give low values; superoxide response (% of plate mean), % at 10 µM; actives 0.18% (n = 330,000); AID 2690;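 active = superoxide response under a set limit, about three screen SD below normal, cut at about 65% in these data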;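 also: yeast aged for seven days with compound at 30 °C before DHE staining; 100% = average MFI of all compound-treated wells on the plate with controls excluded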
# PfGluPho inh: PfG6PD (Plasmodium falciparum) enzyme inhibition | PfGluPho enzyme, NADPH resazurin-diaphorase fluorescence | inhibition, % at 20 µM | actives 0.78% (n = 350,000);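 active = inhibition reaching at least a set limit at 20 µM in the primary screen, cut at about 59% in these data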;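 also: 0% = DMSO wells with substrate and 100% = DMSO wells lacking glucose-6-phosphate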
# PfM18AAP inh-1: blocks P. falciparum M18 aspartyl aminopeptidase; recombinant PfM18AAP, H-Glu-NHMec fluorogenic cleavage; inhibition, % at 7.35 µM; actives 1.2% (n = 290,000); AID 1822;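 active = inhibition above the campaign mean inhibition over all tested compounds plus 3 SD, cut at about 28% in these data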;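 also: 0% = plate median of test compound wells and 100% = 2 mM ZnCl2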
# APOBEC3G inh: blocks human APOBEC3G single-stranded DNA deamination; Q9HC16; AID 493012; inhibition, % at 20 µM; actives 0.28% (n = 330,000); recombinant A3G, ssDNA deamination FAM/TAMRA fluorescence;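 active = inhibition of at least 40% at 20 µM, with no more than 30% in the related APOBEC3A deaminase screen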;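 also: plate controls were DMSO wells with A3G for no effect and wells lacking A3G enzyme for full effect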
# Target sequence (Q9HC16 whole entry, looked up): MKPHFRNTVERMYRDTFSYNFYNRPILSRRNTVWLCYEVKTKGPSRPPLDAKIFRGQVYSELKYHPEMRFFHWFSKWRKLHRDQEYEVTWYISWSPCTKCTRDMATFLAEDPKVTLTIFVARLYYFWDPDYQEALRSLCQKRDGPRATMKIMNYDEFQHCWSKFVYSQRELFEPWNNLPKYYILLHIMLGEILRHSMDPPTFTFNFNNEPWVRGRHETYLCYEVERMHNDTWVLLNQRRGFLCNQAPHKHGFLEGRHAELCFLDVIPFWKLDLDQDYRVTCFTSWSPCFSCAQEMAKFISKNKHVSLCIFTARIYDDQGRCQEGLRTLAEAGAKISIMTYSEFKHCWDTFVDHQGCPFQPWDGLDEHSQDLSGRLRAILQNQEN
# A3A deaminase: inhibitors of human APOBEC3A DNA deaminase; recombinant A3A, FAM/TAMRA ssDNA deamination fluorescence; inhibition, % at 20 µM; actives 0.41% (n = 330,000);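 active = at least 40% inhibition at 20 µM here, with at most 30% in a related deaminase screen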;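 also: plate controls were A3A with DMSO for no effect and wells lacking A3A enzyme for full effect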
# Target sequence (P31941 whole entry, looked up): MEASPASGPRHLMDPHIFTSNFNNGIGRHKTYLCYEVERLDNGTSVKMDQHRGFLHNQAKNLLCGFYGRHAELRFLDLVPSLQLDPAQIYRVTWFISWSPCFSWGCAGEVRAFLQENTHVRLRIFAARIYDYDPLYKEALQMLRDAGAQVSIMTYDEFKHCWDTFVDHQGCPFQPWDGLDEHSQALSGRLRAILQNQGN
# PfM18AAP inh-2: PfM18AAP inhibition, confirmation; shares compounds with PfM18AAP inh-1; recombinant PfM18AAP, H-Glu-NHMec fluorogenic cleavage; inhibition, % at 7.35 µM; AID 2170; actives 28% (n = 2,400);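 active = mean inhibition over replicate wells above the hit cutoff set for the earlier primary screen, cut at about 29% in these data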;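 also: 0% = median of test compound wells and 100% = 2 mM ZnCl2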
# CTSL1 confirm: Cathepsin L (human) inhibition, confirmation; shares compounds with PfM18AAP inh-1; purified cathepsin L1, Z-Leu-Arg-MCA fluorescence; inhibition, % at 5.96 µM; 2,400 tested, under 10 active; AID 2178;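 active = average inhibition across replicates above the hit cutoff set in the earlier primary screen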;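 also: 0% = median of test compound wells and 100% = Z-Phe-Ala-diazomethylketone 1 µM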
# Starred values were filed as active, the others as inactive; x = no result given.
SMILES,Yeast superoxide,PfGluPho inh,PfM18AAP inh-1,APOBEC3G inh,A3A deaminase,PfM18AAP inh-2,CTSL1 confirm
Oc1ccc(C[C@H]2NCCc3cc(O)c(O)cc32)cc1O,100,53,82*,28,3,x,x
CCN(CC)c1ccc(/C=N/c2sc3c(c2C#N)C2CCN3CC2)c(O)c1,99,15,32*,x,x,-37,0
CCC(=Nc1ccc2c(c1)CCC2)c1c(O)n(-c2ccc(OC)cc2)c(=O)[nH]c1=O,86,3,-1,-4,-3,x,x
O=C(O)Cn1cc(/C=C2\C(=O)NC(=O)N(c3ccc(Cl)cc3)C2=O)c2ccccc21,94,15,26,-4,-1,x,x
COCCO[C@H]1CC[C@@]2(C)C(=CCC3C2CC[C@@]2(C)C3CC[C@]2(C)O)C1 (stereo not given in full),93,5,x,-3,2,x,x
COc1cc(/C=C2\C[C@H]3[C@@H]4CC=C5C[C@@H](N6CCCC6)CC[C@]5(C)[C@H]4CC[C@]3(C)[C@H]2O)cc(OC)c1OC,x,25,x,x,x,x,x
COc1cc2c(cc1OC)C13CCN4C=C5CCOC6CC(=O)N2C1C6C5CC43 (stereo not given),x,7,x,x,x,x,x
CCN(CC)c1ccc(N=Cc2c(O)n(-c3cc(OC)ccc3OC)c(=O)[nH]c2=O)cc1,90,18,34*,-2,-5,x,x
CN1C(=O)C(Cc2ccccc2)C(=O)N(C)C1=O,x,21,x,x,x,x,x
CN(C)C1C(=O)C(C(N)=O)=C(O)C2(O)C(=O)C3=C(O)c4c(O)cccc4C(C)(O)C3C(O)C12 (stereo not given),111,38,56*,62,88,-21,1
CCN(CC)c1ccc(N=Cc2c(O)n(Cc3ccco3)c(=O)[nH]c2=O)cc1,109,11,42*,-3,-1,-52,0
COc1cc2c(cc1/C=C/[N+](=O)[O-])OCO2,x,19,38*,x,x,17,1
O=C1NC(=O)N(Cc2ccccc2)C(=O)/C1=C\C=C\c1ccco1,112,31,30*,21,25,x,x
C=CCn1cc(C=C2C(=O)NC(=O)NC2=O)c2ccccc21,108,-9,54*,-9,-4,33*,-5
O=c1[nH]c(=O)n(Cc2ccco2)c(O)c1/C=N/N1CCCCCC1,109,-13,9,-2,-3,x,x
O=C1NC(=O)C(=Cc2ccc(-c3ccc(F)cc3O)o2)C(=O)N1,95,50,51*,9,3,58*,0
Cc1cc(/C=C2\C(=O)NC(=O)N(c3ccc(F)cc3)C2=O)c(C)n1-c1ccc(C(=O)O)cc1,95,9,8,-3,4,x,x
COC(=O)C1=C(c2ccc(F)cc2F)C[C@@H]2CC[C@H]1N2C(=O)N1CCC(C)CC1,88,8,x,-5,3,x,x
O=C1NC(=O)C(=Cc2ccc(-c3ccc(S(=O)(=O)N4CCOCC4)cc3)o2)C(=O)N1,98,73*,-4,-5,1,x,x
CCn1cc(CN2CCCC(C(=O)c3sccc3C)C2)cn1 (stereo not given),110,17,3,-3,-2,x,x
O=C1NC(=O)N(Cc2ccco2)C(=O)/C1=C/C=C/c1ccco1,99,47,35*,88,96,-4,-2
C/C(CC(c1ccccc1)c1c(O)c2ccccc2oc1=O)=N\Nc1ccc([N+](=O)[O-])cc1[N+](=O)[O-] (stereo not given),112,-28,36*,-2,-6,-28,-1
O=C1NC(=O)C(=Cc2ccc(-c3ccc(Cl)cc3)o2)C(=O)N1,94,77*,33*,-3,-2,19,-4
COC(=O)C1=C(c2ccc(F)cc2OCc2ccccc2)C[C@@H]2CC[C@H]1N2C(=O)NC1Cc2ccccc2C1,90,10,x,-10,1,x,x
COc1cc(/C=C2\C(=O)NC(=O)N(c3ccccc3)C2=O)cc(OC)c1O,90,15,36*,-6,0,-39,6
SMILES,Yeast superoxide,PfGluPho inh,PfM18AAP inh-1,APOBEC3G inh,A3A deaminase,PfM18AAP inh-2,CTSL1 confirm
COc1ccc(NC(=O)c2cn(CCC#N)nc2-c2ccc(OC)c(OC)c2)cc1,91,-13,-1,-6,1,x,x
Oc1ccc(CC2CC3CCN2CC3)cc1O (stereo not given),102,-1,57*,-9,-7,28,-4
O=C1NC(=O)C(=Cc2ccc(N3CCOCC3)cc2)C(=O)N1,96,-5,22,-4,-2,x,x
CN(C)C(=O)O/N=C(\N)COc1ccc(C(C)(C)C)cc1,121,-8,-8,-8,-4,x,x
COc1cc(CN2CCNCC2)cc(OC)c1OC,99,-7,-10,-2,2,x,x
COc1ccccc1-n1c(O)c(/C=C2\C=Nc3ccccc32)c(=O)[nH]c1=O,106,21,40*,-9,-6,43*,-9
Cc1ccc(-n2c(O)c(/C=N/Nc3ccccc3)c(=O)[nH]c2=O)cc1C,92,-19,6,5,-3,x,x
CN(C)c1ccc(/C=C/[N+](=O)[O-])cc1,103,20,31*,-6,-6,x,x
CCN(CC)C(=O)Cn1cc(/C=C2\C(=O)NC(=O)N(c3ccccc3F)C2=O)c2ccccc21,96,21,35*,-2,-4,-7,-5
O=C1CC=C2C3CC4N(CCC45c4cc(O)c(O)cc4N1C25)CC3=CCBr (stereo not given),x,126*,x,x,x,x,x
CCOC(=O)C(O)(c1cn(C)c2ccccc12)C(F)(F)F (stereo not given),109,2,9,0,1,x,x
Cc1nc(C)c(C(=O)NN=Cc2ccc(N(CCCl)CCCl)cc2)s1,x,8,x,x,x,x,x
COc1ccc(-n2c(/C=C/c3ccc(O)c(O)c3)nc3ccccc3c2=O)cc1,109,9,63*,-15,1,45*,1
O=C1NC(=O)C(=Cc2ccc(Sc3ccccc3)o2)C(=O)N1,105,59,10,8,0,x,x
NC(=O)c1ccc(N=Cc2c(O)n(Cc3ccco3)c(=O)[nH]c2=O)cc1,104,25,11,10,20,x,x
COCCOC(=O)c1c(N)n(Cc2ccc(OC)cc2)c2nc3ccccc3nc12,90,28,35*,-8,0,-20,10
CCn1nc(-c2ccccc2)nc2c(=O)n(C)c(=O)nc1-2,229,95*,7,-7,-4,x,x
O=C1C(Br)C2CCC1C2C(=O)O (stereo not given),x,8,x,x,x,x,x
COc1ccc(-n2c(Cc3cccc([N+](=O)[O-])c3)nc3ccccc3c2=O)cc1,91,-3,-1,-3,-1,x,x
CC(C)(C)c1ccc(O)c(N=Cc2c(O)ccc3ccccc23)c1,105,25,89*,13,-4,45*,3
O=C1NC(=O)C(=Cc2coc3ccc(O)cc3c2=O)C(=O)N1,90,23,39*,5,9,19,-1
